Among all 1,400 compounds or so, about 30 (2%) were called active. Inconclusive results (about 15%) are left out. The call rests on the fitted dose curve; in most records, active means well fitted inhibition curve with a large enough effect; inconclusive means small, poorly fitted or top-dose-only effect; inactive means flat fitted curve, though single readings scatter. What follows is part of a selection rich in actives, with near analogues and random picks from the rest.
Assay: Firefly Luciferase Counterscreen for Inhibitors of ATXN expression
Details: luminescence; series mostly up to 57.5 µM; activity change, negative = inhibition: at the top concentration
Description: University of Utah School of Medicine, Salt Lake City, Utah
Spinocerebellar ataxia type 2 (SCA2) is a multisystem neurodegenerative disease caused by a dominantly acting mutation leading to expansion of a polyQ domain in the ataxin-2 protein (ATXN2). SCA2 patients develop progressive ataxia and later lose function in other neuronal systems. Prominent parkinsonian signs develop in some patients. Like many neurodegenerative disorders, no symptomatic or disease-modifying treatments are known.
The primary objective of the proposed research is to identify compounds inhibiting ATXN2 expression and to test them for efficacy in SCA2 mouse models. We have developed a cell-based assay paired with an in vivo mouse model using identical luciferase expression constructs. This approach takes advantage of an ATXN2-luciferase transgene, with the luciferase gene flanked by the upstream and downstream portions of the ATXN2 gene. Here we describe a 5-7 dose quantitative high thoroughput screen (qHTS) for compounds lowering ATXN2 expression. We screened the NIH Molecular Libraries Small Molecule Repository (MLSMR) and NCGC's mechanistically annotated (MIPE) and drug repurposing (NPC) collections of compounds for lowering expression of an ATXN2-luciferase reporter in HEK-293 cells. The assay is a multiplexed cell viability assay to ensure target reduction in the absence of cytotoxicity. Secondary qHTS assays included a CMV-luciferase reporter expressed in HEK-293 cells as well as a biochemical assay using recombinant luciferase to detect inhibitors of the reporter enzyme. Compounds that inhibit ATXN2 expression but is not cytotoxic were selected for confirmatory and secondary screens.
PROTOCOL TABLE (as described by Inglese J, Shamu CE and Guy RK. 2007)
SEQUENCE No. (e.g., 1, 2, 3, etc.); […] (e.g., Cells, Incubation, Reagent, etc.); VALUE; DESCRIPTION.
2; Compounds; 23 nL; Kalypsis pintool (Wako USA) equipped with a 1536-well pin head.
3; Enzyme; 1 uL; recombinant firefly luciferase (prepared in 50 mM Tris HCl pH7.5, 10 mM MgCl2, 0.05% BSA, 0.01% Tween20) at final concentration of 10 nM. Wells containing buffer only were used as control (set as 100% inhibition when normalizing data).
4; Incubation; 10 min; room temperature.
5; Detection; Luminescence; Viewlux plate reader (PerkinElmer).
NOTES (numbers refer to Sequence numbers above)
1. Luciferase substrate is added to 1536 well, Greiner white assay plate. Evaporation was prevented by covering assay plates with metal lids containing holes to allow gas diffusion.
2. Compounds were added in a dose response manner with the final concentrations of 57, 11.4, 2.28, 0.46, 0.091, 0.018, 0.0037 uM. Vehicle-only plates, with DMSO being pin-transferred to columns 5-48, were inserted uniformly at the beginning and the end of each library to monitor and record any shifts in assay performance.
3. Recombinant firefly luciferase (10 nM final concentration) is added to the assay plate.
5. End-point luminescence is then measured on the Viewlux (PerkinElmer) imager equipped with a clear emission filter using a 2 sec exposure.
Inglese J, Shamu CE and Guy RK, Reporting data from high throughput screening of small molecule libraries, Nature Chemical Biology, 2007, 3(8): 438-441. doi.org/10.1038/nchembio0807-438.
On the % scale 0 is the no-effect control and ±100 the full control effect; potency means the concentration at half of the fitted maximal effect.

SMILES | Potency | activity change, negative = inhibition
Cc1sc(NC(=O)c2cc(-c3ccc(Cl)cc3)nc3ccccc23)c(C(N)=O)c1C | 25.1 µM (active) | –
O=C(NCc1ccccc1)c1ccc(C(=O)N(C2CCCCC2)C2CCCCC2)cc1 | – | 0.27% (inactive)
CN1OC[C@@H]2CN[C@H](c3ccc(-c4cc5ccccc5o4)cc3)C[C@@H]21 | 0.316 µM (active) | –
CC1C(=O)C(C)C(c2cc(Br)ccc2O)NC1c1cc(Br)ccc1O (stereo unspecified) | – | -3.17% (inactive)
CCOC(=O)N1CCC(c2cc(=O)n3[nH]c(C)c(-c4ccc(F)cc4)c3n2)CC1 | – | -8.39% (inactive)
O=C(/C=C/c1ccco1)Oc1cc(Br)cc(/C=N/NC(=O)c2ccccc2O)c1 | 12.6 µM (active) | –
Cc1cc2oc3ccc(NCCC4CCCN4C)cc3c(=O)c2cc1C (stereo unspecified) | 6.31 µM (active) | –
COc1ccc(S(=O)(=O)Nc2ccc(F)cc2)cc1N(C)S(=O)(=O)c1ccc(Cl)cc1 | – | -4.61% (inactive)
Cc1cc([N+](=O)[O-])nn1Cc1ccc(C(=O)N/N=C/c2ccc(O)cc2O)cc1 | – | 6.39% (inactive)
CCN1CCS/C1=C\C=C\C1=[N+](CC)CCS1 | – | -3.22% (inactive)
Oc1ccc(N2CCN(c3ccnc4cc(Cl)ccc34)CC2)cc1 | – | -6.51% (inactive)
Clc1ccc(C[n+]2cc(-c3ccccc3)n3c2CCCCC3)c(Cl)c1 | – | 5.15% (inactive)
CCc1nc2c(OCc3ccc(Cl)cc3)cccn2c1N(C=O)Cc1ccc(OC)cc1 | – | -3.69% (inactive)
COc1ccccc1-c1cc(NC=O)c2ncc(-c3ccc(F)cc3)n2c1 | – | -1.97% (inactive)
COc1ccc2sc(-c3ccc(SC)cc3)c(-c3ccc(O)cc3)c2c1 | – | 2.23% (inactive)
O=C(N/N=C(\c1ccccc1)c1ccccn1)c1ccccc1Cl | – | -10.3% (inactive)
CCc1nc2ccc(C(=O)Nc3cccc(NS(C)(=O)=O)c3)cn2c1N(C)CCCc1ccccc1 | – | -2.96% (inactive)
Cc1ccc2ccc(C(Nc3ccccn3)c3ccccc3)c(O)c2n1 (stereo unspecified) | – | -7.07% (inactive)
CC(=O)Nc1ccc(CNc2nc(NC(C)C)nc3cc(-c4ccccc4)sc23)cc1 | 14.1 µM (active) | –
Cc1cc(C(=O)CN2C(=O)c3ccccc3S2(=O)=O)c(C)n1CC1CCCO1 (stereo unspecified) | 6.31 µM (active) | –
Cn1c(CO)cnc1SCC(=O)c1ccc(Br)cc1 | – | -8.93% (inactive)
O=C(CCc1ccccc1)NC(c1cccs1)c1cc(Cl)c2cccnc2c1O (stereo unspecified) | – | -2.15% (inactive)

SMILES | Potency | activity change, negative = inhibition
CCc1nn2cc(C(=O)c3cc(Cl)ccc3O)cnc2c1-c1ccc(F)cc1 | – | -7.19% (inactive)
CCCC(NCC(O)COc1ccc(-c2ccccc2)cc1)c1ccccc1 (stereo unspecified) | – | -3.86% (inactive)
Cc1ccc(S(=O)(=O)Nc2ccc(O)c3cccnc23)cc1 | – | -7.92% (inactive)
CC(NC1=CC(=O)c2cccnc2C1=O)C(O)c1ccccc1 (stereo unspecified) | – | -12.2% (inactive)
Cc1nc2ccccc2n1/N=C/c1ccc([N+](=O)[O-])o1 | – | -2.11% (inactive)
COc1cc(/C=C(/C#N)C(=O)NCCc2c[nH]c3ccccc23)ccc1OCc1ccccc1F | – | 1.42% (inactive)
O=C(COc1nsnc1N1CCOCC1)N/N=C/c1ccccc1O | – | -13.4% (inactive)
CCCC[C@@H](CNC)NC[C@H](NCCCCC1CCCCC1)C(C)C | – | 1.22% (inactive)
CCCCOC(=O)/C=C\C(=O)NC(N)=O | – | 1.17% (inactive)
Cc1cccc(C(=O)N/N=C2\CS(=O)(=O)N(C)c3ccsc32)c1 | – | -9.38% (inactive)
O=C(NNCc1ccccc1)c1ccccc1 | 10 µM (active) | –
COc1cc(C(=O)NC(=S)NNC(=O)c2cnccn2)cc(OC)c1OC | – | -7.31% (inactive)
COc1ccc(-c2cc(C3CCN(c4ccc(C(C)=O)cc4[N+](=O)[O-])CC3)[nH]n2)cc1 | – | -6.65% (inactive)
Cc1ccc(OCCCC(=O)NNC(=O)c2ccccn2)cc1 | – | -1.95% (inactive)
COc1ccc(/C=C2\SC(=S)N(CCCC(=O)Nc3ccccn3)C2=O)cc1OC | – | -8.48% (inactive)
CN(C(=O)c1cnc(N2CCN(c3ncccn3)CC2)c2ccccc12)c1ccc(Cl)cc1 | – | 2.16% (inactive)
CC1(C(=O)Nc2cnc3ccccc3c2)CCN1C(=O)c1ccccc1CCc1ccccc1 (stereo unspecified) | – | -1.11% (inactive)
COC1CC(C)C(OC)c2cc(O)cc(c2O)NC(=O)C(C)=CC=CC(C)C(OC(N)=O)C(C)=CC(C)C1OC (stereo unspecified) | – | -11.5% (inactive)
O=C(Nc1nonc1-c1ccc(Cl)cc1)c1ccccc1 | – | 1.38% (inactive)
C[C@@H]1CN([C@H](C)CO)S(=O)(=O)c2ccc(-c3ccc(C#N)cc3)cc2O[C@H]1CN(C)C(=O)Nc1cc(F)ccc1F | – | 4.48% (inactive)
C/C(=N\NC(=O)Cc1ccc(Cl)cc1)c1ccccc1O | – | -5.39% (inactive)
O=C(NCc1ccccc1Cl)C1CCCN(C(=O)Nc2ccc(F)cc2)C1 (stereo unspecified) | – | -2.7% (inactive)

SMILES | Potency | activity change, negative = inhibition
O=C(NC(Nc1ncc(S(=O)(=O)c2ccc([N+](=O)[O-])cc2)s1)(C(F)(F)F)C(F)(F)F)c1ccc(Cl)cc1 | – | -10.1% (inactive)
CC(=O)NC(=C(Cl)Cl)S(=O)(=O)c1ccccc1 | – | 1.35% (inactive)
Cc1ccc(NC(=O)CN2C(=O)c3ccccc3S2(=O)=O)cc1C | – | -22.2% (inactive)
COc1ccc(C(=O)Nn2c(SCC(=O)c3ccccc3)nc3ccccc3c2=O)cc1 | 7.08 µM (active) | –
COc1ccc(Cc2[nH]n3c(=O)cc(C(C)C)nc3c2-c2ccccc2)cc1 | – | -12.5% (inactive)
O=C1c2cccc3cc([N+](=O)[O-])cc(c23)C(=O)N1CCN1CCCC1 | – | 1.39% (inactive)
Cc1ccc(S(=O)(=O)N(C)C)cc1NC(=O)c1cncc(Br)c1 | – | 3.55% (inactive)
CCn1cc(Cl)c(C(=O)N2N=C(c3ccc4ccccc4c3)CC2c2ccccc2O)n1 (stereo unspecified) | – | -3.47% (inactive)
Cc1ccccc1N=Nc1ccc(O)c2ncccc12 | – | -2.38% (inactive)
CS(=O)(=O)Nc1cccc(NC(=O)c2cccc3c(-c4cccc(C(N)=O)c4)coc23)c1 | 14.1 µM (active) | –
O=C(CSc1n[nH]c(-c2ccccn2)n1)Nc1ccccc1 | – | -13.1% (inactive)
C(=NN1CCCCCC1)c1ccc2ccccc2n1 | 0.1 µM (active) | –
CC(C)n1cnc2c(N(C)c3ccccc3)nc(N(CCN(C)C)Cc3ccccc3)nc21 | – | 0.895% (inactive)
CCC1=C(CC2NCCc3ccccc32)CC2c3cc(OC)c(OC)cc3CCN2C1 (stereo unspecified) | – | -1.08% (inactive)
O=C(CSc1n[nH]c(-c2ccccn2)n1)Nc1ccc(F)cc1 | – | -11.7% (inactive)
CC(=O)Oc1ccc(N(C(C)=O)S(=O)(=O)c2ccc(Cl)cc2)c2ccccc12 | – | -17.1% (inactive)
c1ccc(CNc2nc(-c3ccccn3)nc3ccccc23)cc1 | – | -7.78% (inactive)
Cc1cc(NC(c2cccnc2)c2ccc3cccnc3c2O)no1 (stereo unspecified) | – | -3.83% (inactive)
Cc1nnc(SCC(N)=O)n1CC1CCCO1 (stereo unspecified) | – | 0.593% (inactive)
Cc1nc2c(OCc3ccc(C(F)(F)F)cc3)cccn2c1N(C)C(=O)CCC1CCCC1 | – | -4.05% (inactive)
O=C(CNC(=O)c1ccccc1F)N/N=C/c1cc(Br)ccc1OC(=O)/C=C/c1ccco1 | – | -17.1% (inactive)
O=C(c1c(F)cccc1F)N1CCCC(c2nc(-c3ccc(Cl)cc3)no2)C1 (stereo unspecified) | – | -10.2% (inactive)

— PubChem BioAssay AID1745846 (National Center for Advancing Translational Sciences (NCATS), 2022)
